The source of these data is PubChem BioAssay (NCI).

Values joined by “and” are separate entries in the source; they are usually repeats but may differ in a detail not shown here. Equal entries are not always repeated. This is part of a sample that, as a whole, favours compounds with a hit. Of some 83,000 tested, about 20% had one in any assay.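 The test compound was applied at a single concentration to cells in 96-well plates for 48 hours, and percent growth was recorded.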 A number with no mark means an inactive call. Active and inactive are the calls of the source. Rule for the calls: active = growth percent below 10; inactive = the rest.

The assay relates to MDA-MB-468 breast. The experiment in a line: NCI-60 one-dose screen, 48 h (100 = growth as untreated, 0 = no growth, -100 = all killed). Particulars: 10 µM unless noted.
For `COc1ccc(N2CCN(c3ccc(NC4=C(Cl)C(=O)c5ncccc5C4=O)cc3)CC2)cc1`, the growth was -53.9% (active).

As for `COc1ccccc1-n1cc(C#N)c(N)c1C(=O)c1ccc(Br)cc1`, the growth is 31.3%. Turning to `COc1ccc(/C=N/C2=C(C#N)C(c3ccccc3)c3ccc4ccccc4c3O2)cc1` (stereo not given), the growth is 17.9%. Turning to `CCCCN(CCCC)C(=O)[C@H](CC)[C@@H]1CC[C@@H](C)[C@@H]([C@H](C)[C@@H](O)[C@@H](C)C(=O)[C@H](CC)C2O[C@]3(C=CC(=O)[C@]4(CC[C@@](C)([C@H]5CC[C@](O)(CC)[C@H](C)O5)O4)O3)[C@H](C)C[C@@H]2C)O1` (stereo not given in full), the growth is -11.5% (active). For the molecule `C#CCN(C)Cc1ccccc1`, the growth was 96.1% and 122%. As to `C=C(C)C1CCC2(C(=O)O)CCC3(C)C(CCC4C5(C)CCC(OC(=O)NCc6ccccc6)C(C)(C)C5CCC43C)C12` (stereo not given), the growth was 35.3%. For `COc1ccc(-c2ccc(-c3ccc(C(=N)N)cn3)o2)cc1Cl`, the growth is -9.43% (active). With `N#Cc1c(-c2ccccc2)cc(-c2ccccc2)n(CCCCCCC(=O)O)c1=O`, the growth was 88.9%. On to `CNC(=O)NCC1OC(n2cnc3c(NC(=O)Nc4ccccc4)ncnc32)C(O[Si](C)(C)C(C)(C)C)C1O[Si](C)(C)C(C)(C)C` (stereo not given), for which the growth was 35.8%. For the molecule `O=C1Cc2c(sc3c(F)cccc23)C(c2ccccc2[N+](=O)[O-])N1` (stereo not given), the growth is 86.9%.

With `CCCOC(=O)N[C@H]1CCc2cc(OC)c(OC)c(OC)c2-c2ccc(SC)c(=O)cc21`, the growth is -16.8% (active). As to `CCOC(=O)C1=C(c2ccccc2)N=C2SC=C(c3ccc(Cl)cc3)N2C1c1ccc(Br)cc1` (stereo not given), the growth was 54.3%. Under `CC(=O)C1CCC2C3CC(F)C4=CC(=O)CCC4(C)C3C(O)CC12C` (stereo not given) stands 104%; under `CC(Cc1ccco1)C(=O)NC(N)=O` (stereo not given), 95.7%. Turning to `Cc1ccc(/C=N/Nc2nc(Nc3ccccc3)nc(-n3nc(C)cc3C)n2)cc1`, the growth was 60.9%.

Turning to `COc1ccc(-c2cc3c4c(nc5ccccc5c4c2)CC(c2cc(OC)c(OC)c(OC)c2)O3)cc1` (stereo not given), the growth is 26.6%.

In the case of `CN(C[C@H]1Cc2c(cccc2N2CCN(Cc3ccccn3)CC2)CN1)[C@H]1CCCc2cccnc21`, the growth was 63.4%. In the case of `COc1ccc(/C(C)=C(\c2ccc(Cl)cc2)c2ccc(OCCCN(C)C)cc2)cc1F`, the growth was 75.7%.

In the case of `CCN(CC)CCN1C(=O)c2cccc3c(/C=C/CN4C(=O)c5cccc6cccc(c56)C4=O)ccc(c23)C1=O`, the growth was 99.2%. Regarding `O=C(CCCN1CCC(O)(c2ccc(Br)cc2)CC1)c1ccc(F)cc1`, the growth is 49.2%. As for `COc1ccc(NCc2cn(-c3ccc(C(=O)O)cc3)nc2-c2ccc(C(=O)O)cc2)cc1C(F)(F)F`, the growth is 98.6%.

Consider `CSc1nc(NCCO)c(C#N)c(-c2cccc(N)c2)n1`, for which the growth was 116%.

For `CC(C)(C)n1cc(-c2ccnc(NCCNS(=O)(=O)c3ccc(O)cc3)c2)c(-c2cccc(O)c2)n1`, the growth was 91.8%. Consider `CCCCCCCC(=O)SCC/C=C/[C@@H]1CC(=O)NCc2cccc(n2)C2=N[C@@](C)(CS2)C(=O)N[C@@H](C(C)C)C(=O)N1`, for which the growth is -10.5% (active). For the molecule `S=c1c2ncccc2c(-c2ccccn2)nn1Cc1ccccn1`, the growth is 111%. Under `COc1cc(C2=NN(c3ccccc3)C(c3cccc(Nc4ccnc5cc(C(F)(F)F)ccc45)c3)C2)cc(OC)c1OC` (stereo not given) stands 92.2%; under `Nc1nc(N)c2c(n1)NC(c1cccc(Nc3ccnc4cc(C(F)(F)F)ccc34)c1)CC(c1ccc(Br)cc1)=N2` (stereo not given), 41.9%; under `C=C(CNCCc1ccc(O)cc1)[C@@H]1CC[C@]2(CO)CC[C@]3(C)[C@H](CC[C@@H]4[C@@]5(C)CCC(NCCc6ccc(O)cc6)C(C)(C)[C@@H]5CC[C@]43C)[C@@H]12` (stereo not given in full), -74.6% (active). In the case of `CCN(CC)Cc1cc(Nc2c3ccc(Cl)cc3nc3ccc(OC)cc23)ccc1O`, the growth is 60.5%.

On to `Cc1ccc(C2CC(c3ccc(Nc4nc(NCCO)nc(Nc5ccc(Cl)cc5)n4)cc3)=NN2c2cc(Cl)cc(Cl)c2)cc1` (stereo not given), for which the growth was 102%. Then `O=C1Nc2c(ccc(Cl)c2Cl)/C1=C/c1ccc([N+](=O)[O-])cc1`, with 103%; and `C/C=C(/C)C(=O)OC1C=C(CO)C(=O)C(OC(=O)C2(C)OC2C)C1C(C)C` (stereo not given), with -66.8% (active). For the molecule `Cc1cc(-c2cc(O)ccc2Cl)cc2nnc(Nc3ccc(OCCN4CCCC4)cc3)nc12`, the growth was -69.4% (active). With `Cc1ccccc1C(=O)c1ccccc1C(=O)O`, the growth was 108%.

On to `O=C1c2ccc3c4c(ccc(c24)C(=O)N1CCCNCc1ccccc1)C(=O)N(CCCNCc1ccccc1)C3=O`, for which the growth was -95.5% (active). In the case of `CCC(=O)Oc1ccc2c(c1)CC[C@@H]1[C@@H]2CC[C@]2(C)C[C@H](OC(=O)CC)C[C@@H]12`, the growth was 47.9%.

As to `C(=C\c1nc2ccccc2[nH]1)/c1nc2ccccc2[nH]1`, the growth is 106%. Regarding `CCOc1ccc(-c2nc3ccc(-c4nc5ccc(N6CCN(C)CC6)cc5[nH]4)cc3[nH]2)cc1OCC`, the growth was -44.5% (active). With `C=CCC(CCCC)(C(=O)OCC)C(=O)OCC`, the growth was 107%. Take `C=C1C(=O)O[C@H]2[C@H]1CC/C(Cn1cc(-c3cc(C(F)(F)F)cc(C(F)(F)F)c3)nn1)=C\CC[C@@]1(C)O[C@@H]21`: the growth is -56.7% (active).
